Source: PubChem BioAssay AID1159580 (chemical genetic matrix, 2015)
Hit rate of the full screen: of about 5,500 compounds, about 2,000 (36%) were called active. Inconclusive results (about 18%) are left out. Rule as the data show it: active = normalized growth mostly below about 0.91 (no sharp cut-off); inconclusive = no clear call, values can overlap the other calls; inactive = mostly above about 0.92. The list shows a part of the results.

Experiment: chemical genetic growth profiling, strain panel (AID 1159580);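 also: tested at 20 µM; growth read once vehicle control cultures reached saturation at 30 °C; 1 = growth at the plate median or of vehicle wells; lower values mean less growth of the strain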
Conditions: growth OD

Measured: normalized growth

C[N+](C)(C)CC(=O)[O-]
inactive: S. cerevisiae deletion strains, locus YJR075W, strain HOC1, stronger effect = lower value 0.977 | S. cerevisiae deletion strains, locus YKL009W, strain mrt4, stronger effect = lower value 0.972 | S. cerevisiae deletion strains, locus YKL068W, stronger effect = lower value 0.976 | S. cerevisiae deletion strains, locus YKL085W, strain MDH1 (second series), stronger effect = lower value 0.978 | S. cerevisiae deletion strains, locus YKL085W, strain MDH1, stronger effect = lower value 0.978 | S. cerevisiae deletion strains, locus YKL160W, strain elf1, stronger effect = lower value 0.995 | S. cerevisiae deletion strains, locus YKL190W, strain CNB1, stronger effect = lower value 0.976 | S. cerevisiae deletion strains, locus YKR001C, strain vps1, stronger effect = lower value 0.982 | S. cerevisiae deletion strains, locus YKR026C, strain gcn3, stronger effect = lower value 1.02 | S. cerevisiae deletion strains, locus YKR091W, strain srl3, stronger effect = lower value 0.976 | S. cerevisiae deletion strains, locus YLL001W, strain dnm1, stronger effect = lower value 0.949 | S. cerevisiae deletion strains, locus YLL026W, stronger effect = lower value 0.982 | S. cerevisiae deletion strains, locus YLL041C, strain sdh2, stronger effect = lower value 0.963 | S. cerevisiae deletion strains, locus YLR027C, strain aat2, stronger effect = lower value 0.989 | S. cerevisiae deletion strains, locus YLR039C, strain RIC1, stronger effect = lower value 0.952 | S. cerevisiae deletion strains, locus YLR058C, strain SHM2, stronger effect = lower value 1 | S. cerevisiae deletion strains, locus YLR102C, strain apc9, stronger effect = lower value 0.992 | S. cerevisiae deletion strains, locus YLR113W, strain HOG1, stronger effect = lower value 0.981 | S. cerevisiae deletion strains, locus YLR221C, strain rsa3, stronger effect = lower value 1 | S. cerevisiae deletion strains, locus YLR258W, strain gsy2, stronger effect = lower value 0.985 | S. cerevisiae deletion strains, locus YLR262C, strain YPT6 (second series), stronger effect = lower value 0.948 | S. cerevisiae deletion strains, locus YLR262C, strain YPT6, stronger effect = lower value 0.938 | S. cerevisiae deletion strains, locus YLR268W, strain sec22, stronger effect = lower value 0.96 | S. cerevisiae deletion strains, locus YLR320W, strain mms22, stronger effect = lower value 1.01 | S. cerevisiae deletion strains, locus YLR330W, strain CHS5, stronger effect = lower value 0.99 | S. cerevisiae deletion strains, locus YLR342W, strain FKS1 (second series), stronger effect = lower value 1.04 | S. cerevisiae deletion strains, locus YLR342W, strain FKS1, stronger effect = lower value 0.988 | S. cerevisiae deletion strains, locus YLR357W, strain rsc2, stronger effect = lower value 0.969 | S. cerevisiae deletion strains, locus YLR370C, strain arc18, stronger effect = lower value 0.985 | S. cerevisiae deletion strains, locus YLR371W, strain rom2, stronger effect = lower value 0.993 | S. cerevisiae deletion strains, locus YLR384C, strain iki3, stronger effect = lower value 0.967 | S. cerevisiae deletion strains, locus YLR418C, strain cdc73, stronger effect = lower value 0.99 | S. cerevisiae deletion strains, locus YML016C, strain PPZ1, stronger effect = lower value 1.01 | S. cerevisiae deletion strains, locus YML032C, strain rad52, stronger effect = lower value 0.97 | S. cerevisiae deletion strains, locus YML120C, strain ndi1, stronger effect = lower value 0.98 | S. cerevisiae deletion strains, locus YML124C, strain tub3, stronger effect = lower value 0.992 | S. cerevisiae deletion strains, locus YMR058W, strain fet3, stronger effect = lower value 0.987 | S. cerevisiae deletion strains, locus YMR078C, strain ctf18, stronger effect = lower value 0.981 | S. cerevisiae deletion strains, locus YMR125W, strain sto1, stronger effect = lower value 0.951 | S. cerevisiae deletion strains, locus YMR129W, stronger effect = lower value 0.975 | S. cerevisiae deletion strains, locus YMR205C, strain PFK2, stronger effect = lower value 0.986 | S. cerevisiae deletion strains, locus YMR223W, strain ubp8, stronger effect = lower value 1.03 | S. cerevisiae deletion strains, locus YMR231W, strain pep5, stronger effect = lower value 0.972 | S. cerevisiae deletion strains, locus YMR263W, strain SAP30, stronger effect = lower value 0.977 | S. cerevisiae deletion strains, locus YMR307W, strain GAS1, stronger effect = lower value 1.04 | S. cerevisiae deletion strains, locus YNL067W, strain RPL9B, stronger effect = lower value 0.982 | S. cerevisiae deletion strains, locus YNL071W, strain lat1, stronger effect = lower value 0.989 | S. cerevisiae deletion strains, locus YNL128W, strain TEP1, stronger effect = lower value 0.989 | S. cerevisiae deletion strains, locus YNL153C, strain GIM3, stronger effect = lower value 0.985 | S. cerevisiae deletion strains, locus YNL183C, strain NPR1, stronger effect = lower value 0.938 | S. cerevisiae deletion strains, locus YNL209W, strain ssb2, stronger effect = lower value 0.995 | S. cerevisiae deletion strains, locus YNL233W, strain BNI4, stronger effect = lower value 0.997 | S. cerevisiae deletion strains, locus YNL248C, strain rpa49, stronger effect = lower value 1.01 | S. cerevisiae deletion strains, locus YNL250W, strain rad50, stronger effect = lower value 0.991 | S. cerevisiae deletion strains, locus YNL271C, strain bni1, stronger effect = lower value 0.992 | S. cerevisiae deletion strains, locus YNL298W, strain CLA4, stronger effect = lower value 0.97 | S. cerevisiae deletion strains, locus YNL307C, strain MCK1, stronger effect = lower value 0.999 | S. cerevisiae deletion strains, locus YNL322C, strain KRE1 (second series), stronger effect = lower value 0.964 | S. cerevisiae deletion strains, locus YNL322C, strain KRE1, stronger effect = lower value 0.99 | S. cerevisiae deletion strains, locus YNR049C, strain mso1, stronger effect = lower value 0.974 | S. cerevisiae deletion strains, locus YNR052C, strain pop2, stronger effect = lower value 0.984 | S. cerevisiae deletion strains, locus YOL006C, strain TOP1, stronger effect = lower value 0.975 | S. cerevisiae deletion strains, locus YOL012C, strain htz1 0.729 | S. cerevisiae deletion strains, locus YOL147C, strain pex11, stronger effect = lower value 1 | S. cerevisiae deletion strains, locus YOR001W, strain rrp6, stronger effect = lower value 0.969 | S. cerevisiae deletion strains, locus YOR061W, strain CKA2, stronger effect = lower value 1 | S. cerevisiae deletion strains, locus YOR069W, strain VPS5, stronger effect = lower value 0.995 | S. cerevisiae deletion strains, locus YOR070C, strain gyp1, stronger effect = lower value 0.994 | S. cerevisiae deletion strains, locus YOR080W, strain dia2, stronger effect = lower value 0.951 | S. cerevisiae deletion strains, locus YOR083W, strain WHI5, stronger effect = lower value 0.971 | S. cerevisiae deletion strains, locus YOR106W, strain vam3, stronger effect = lower value 0.925 | S. cerevisiae deletion strains, locus YOR136W, strain idh2, stronger effect = lower value 0.985 | S. cerevisiae deletion strains, locus YOR144C, strain elg1, stronger effect = lower value 0.991 | S. cerevisiae deletion strains, locus YOR184W, strain ser1, stronger effect = lower value 0.989 | S. cerevisiae deletion strains, locus YOR231W, strain MKK1, stronger effect = lower value 0.986 | S. cerevisiae deletion strains, locus YOR265W, strain rbl2, stronger effect = lower value 0.985 | S. cerevisiae deletion strains, locus YOR270C, strain vph1, stronger effect = lower value 0.956 | S. cerevisiae deletion strains, locus YOR290C, strain snf2, stronger effect = lower value 1 | S. cerevisiae deletion strains, locus YOR316C, strain cot1, stronger effect = lower value 0.972 | S. cerevisiae deletion strains, locus YPL051W, strain arl3, stronger effect = lower value 0.99 | S. cerevisiae deletion strains, locus YPL055C, strain LGE1, stronger effect = lower value 0.944 | S. cerevisiae deletion strains, locus YPL078C, strain atp4, stronger effect = lower value 0.954 | S. cerevisiae deletion strains, locus YPL106C, strain sse1, stronger effect = lower value 0.982 | S. cerevisiae deletion strains, locus YPL240C, strain hsp82, stronger effect = lower value 0.976 | S. cerevisiae deletion strains, locus YPL241C, strain CIN2, stronger effect = lower value 0.999 | S. cerevisiae deletion strains, locus YPL256C, strain CLN2, stronger effect = lower value 1 | S. cerevisiae deletion strains, locus YPR119W, strain clb2, stronger effect = lower value 0.994 | S. cerevisiae deletion strains, locus YPR141C, strain kar3, stronger effect = lower value 0.979 | S. cerevisiae deletion strains, locus YPR163C, strain tif3, stronger effect = lower value 0.992 | S. cerevisiae deletion strains, locus YPR167C, strain met16, stronger effect = lower value 0.986 | S. cerevisiae deletion strains, strain wtn01, stronger effect = lower value 0.96 | S. cerevisiae strains, strain wild type, stronger effect = lower value 0.996
